For one assay, the system named is TAB109. Put plainly: qHTS profiling for inhibitors of Plasmodium falciparum proliferation (AID 504749). Also: nearly all actives have a fitted effect of over 60% in size. The following applies: P. falciparum in erythrocytes, SYBR Green DNA, 72 h; series mostly up to 28.7 µM. In a few lines:
(§1)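 Each compound contacts P. falciparum-infected red blood cells for 72 h at 37 C; lysis buffer (Tris, EDTA, saponin, Triton X, SYBR Green I) is added and fluorescence measured next morning; values normalized to controls.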
For orientation: qHTS replaces the single test concentration by a dilution series.

The subject of the next assay is TAB113. The assay is described as above. The note with it: P. falciparum in erythrocytes, SYBR Green DNA, 72 h; series mostly up to 28.7 µM. In a few lines:
as §1

A further assay has as its system TAB165. The description is as above. The note with it: P. falciparum in erythrocytes, SYBR Green DNA, 72 h; series mostly up to 28.7 µM. In a few lines: as §1
The subject of a further assay is W2. The assay is described as above. The note with it: P. falciparum in erythrocytes, SYBR Green DNA, 72 h; series mostly up to 28.7 µM. In a few lines: as §1
The test system of a further assay is HEK293. Put plainly: Cytotoxic Profiling of Annotated Libraries Using Quantitative High-Throughput Screening (AID 1296008). Also: nearly all actives have a fitted effect of over 60% in size. As to max response: % is scaled to controls: 0 for no effect and ±100 for the full control effect. The following applies: Five cell lines viability, CellTiter-Glo ATP luminescence, 48-72 h; max response: stronger effect = lower value. In a few lines: (§2)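 Cells exposed to compounds for 48 or 72 hr at 37 degrees Celsius. Viability read as ATP-coupled luminescence with CellTiter-Glo after 10 min at room temperature.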
(In general: Cellular ATP, detected with luciferase, serves as a proxy for viable cell number.)

Another assay concerns HaCat. The assay is described as above. The following applies: Five cell lines viability, CellTiter-Glo ATP luminescence, 48-72 h; max response: stronger effect = lower value. In a few lines:
as §2

Another assay relates to MCC-26. Put plainly: qHTS assay to identify novel small-molecules to repurpose for Merkel cell carcinoma treatment (AID 1296009). Also: nearly all actives have a fitted effect of over 60% in size. The following applies: MCC and control cell lines, CellTiter-Glo viability, 72 h; series mostly up to 46 µM. In a few lines:
(§3)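 Dose-response viability screen; 72 hr exposure at 37 degree celsius; CellTiter-Glo added, 10 min room temperature, luminescence read; RLUs scaled between no-cell and DMSO wells.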

A further assay has as its system MKL-1. The description is as above. The note with it: MCC and control cell lines, CellTiter-Glo viability, 72 h; series mostly up to 46 µM. In a few lines: as §3
A further assay relates to MKL-2. Described as above. The note with it: MCC and control cell lines, CellTiter-Glo viability, 72 h; series mostly up to 46 µM. In a few lines:
as §3

A further assay concerns UISO. The assay is described as above. The note with it: MCC and control cell lines, CellTiter-Glo viability, 72 h; series mostly up to 46 µM. In a few lines: as §3
For the next assay, the system named is WaGa. The assay is described as above. The following applies: MCC and control cell lines, CellTiter-Glo viability, 72 h; series mostly up to 46 µM. In a few lines: as §3
A further assay concerns C33A. Put plainly: Primary qHTS to identify gynecologic anti-cancer compounds using libraries of approved drugs and bioactive compounds (AID 1345084). Also: nearly all actives have a fitted effect of over 55% in size. The note with it: Gynecologic cancer cell panel viability, ATPlite luminescence, 48 h; series mostly up to 57.5 µM. In a few lines: (§4)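 48 h compound exposure at 37 C, 5% CO2; five-point qHTS. ATPlite luminescence readout of cell ATP.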

A further assay concerns KB-3-1. Put plainly: Cytotoxic Profiling of Annotated Libraries Using Quantitative High-Throughput Screening (AID 1296008). Also: nearly all actives have a fitted effect of over 60% in size. As to max response: % is scaled to controls: 0 for no effect and ±100 for the full control effect. The following applies: Five cell lines viability, CellTiter-Glo ATP luminescence, 48-72 h; max response: stronger effect = lower value. In a few lines:
as §2

In a further assay the test system is MCC-13. Nature of the assay: qHTS assay to identify novel small-molecules to repurpose for Merkel cell carcinoma treatment (AID 1296009). Also: nearly all actives have a fitted effect of over 60% in size. The note with it: MCC and control cell lines, CellTiter-Glo viability, 72 h; series mostly up to 46 µM. In a few lines: as §3
The subject of a further assay is NIH3T3. Nature of the assay: Cytotoxic Profiling of Annotated Libraries Using Quantitative High-Throughput Screening (AID 1296008). Also: nearly all actives have a fitted effect of over 60% in size. As to max response: % is scaled to controls: 0 for no effect and ±100 for the full control effect. The note with it: Five cell lines viability, CellTiter-Glo ATP luminescence, 48-72 h; max response: stronger effect = lower value. In a few lines:
as §2

A further assay deals with CAOV3. Put plainly: Primary qHTS to identify gynecologic anti-cancer compounds using libraries of approved drugs and bioactive compounds (AID 1345084). Also: nearly all actives have a fitted effect of over 55% in size. The note with it: Gynecologic cancer cell panel viability, ATPlite luminescence, 48 h; series mostly up to 57.5 µM. In a few lines:
as §4

We go through ten compounds from PubChem BioAssay (NCATS).

Values joined by “and” are separate entries in the source; they are usually repeats but may differ in a detail not shown here. Equal values may be shown once. Records with an inconclusive call do not appear. A number with no mark means an inactive call. Active and inactive are the calls of the source. Calls follow the shape of the dose curve; as a rule, active = well fitted curve in the direction sought with a large enough effect; inconclusive = small, poorly fitted or top-dose-only effect, or another doubt; inactive = no such curve, though single readings can be large; an effect the other way counts as inactive or inconclusive.
Potency is read from the fitted curve at half-maximal effect.

As to `CCCCCCCCCCCCCC[N+](C)(C)Cc1ccccc1`, the Potency in the assay with TAB109 was 7.94 µM (active); in the assay on TAB113 it was 6.31 µM (active); in the assay with TAB165, 5.62 µM (active); with W2, 4.26 µM (active); in the assay with HEK293, 2.99 µM (active); with HaCat, 11.9 µM (active). Moreover, the Potency with MCC-26 was 21.1 µM (active); in the assay on MKL-1 it was 6.68 µM (active); in the assay on MKL-2 it was 1.06 µM (active); in the assay on UISO it was 6.68 µM (active); in the assay on WaGa, 7.5 µM (active); with C33A, 25.1 µM (active).
Regarding `CN(C)CCOC(c1ccc(Cl)cc1)c1ccccn1` (stereo not given), the Potency result in the assay on TAB113, with MCC-13, in the assay with MCC-26, in the assay on MKL-1, in the assay on MKL-2 and in the assay with UISO was “inactive” in each case. Besides, the Potency result in the assay on WaGa was “inactive”. Also, the Potency in the assay on W2 was 1.07 µM (active). Besides, the figures for the max response in the assay on HEK293 and in the assay on KB-3-1 were -23.8% and 10.7%, respectively.
For `O=c1[nH]c(=O)n([C@H]2C[C@H](O)[C@@H](CO)O2)cc1F`, the Potency result in the assay on TAB109, with TAB113, with TAB165 and in the assay with W2 was “inactive” each time. The Potency with HEK293 is 0.0299 µM (active); with HaCat it was 0.0084 µM (active); in the assay with NIH3T3, 0.006 µM (active); in the assay with WaGa, 0.0335 µM (active); in the assay on CAOV3 it was 1.58 µM (active).
`C=C[C@H]1CN2CC[C@H]1C[C@H]2[C@H](O)c1ccnc2ccc(OC)cc12`: the max response in the assay with HaCat was -3.94%; in the assay on KB-3-1, 4.92% and -14.4% and -25.6%; in the assay on NIH3T3, -2.33%. Moreover, the Potency entry in the assay on MCC-13, with MCC-26, in the assay on MKL-1, in the assay on MKL-2, in the assay on UISO and with C33A was “inactive” in each case. In addition, the Potency result in the assay on CAOV3 is “inactive”.
In the case of `Oc1c(Cl)cc(Cl)c(Cl)c1Cc1c(O)c(Cl)cc(Cl)c1Cl`, the Potency in the assay on TAB109 was 11.2 µM (active); with TAB113 it was 12.6 µM (active); in the assay with TAB165, 7.94 µM (active); in the assay with HEK293, 8.41 µM (active); in the assay with UISO, 11.9 µM (active); with WaGa it was 23.7 µM (active). Also, the Potency entry in the assay with MCC-26 and in the assay with CAOV3 was “inactive” in each case.
In the case of `NS(=O)(=O)c1cc(C(=O)O)cc(N2CCCC2)c1Oc1ccccc1`, the Potency entry with TAB109, with TAB113, in the assay with TAB165, with MCC-13, in the assay on MCC-26 and in the assay with MKL-1 was “inactive” each time. The Potency result in the assay on MKL-2, in the assay on UISO, in the assay with WaGa, in the assay with C33A and in the assay on CAOV3 was “inactive” throughout. In addition, the max response in the assay with HEK293 was 2.69%; with HaCat, -7.61%; in the assay with KB-3-1, 3.66%; in the assay with NIH3T3 it was -1.53%.
Regarding `CNCCCCOc1ccccc1Cc1ccccc1`, the Potency was 4.47 µM (active) in the assay on TAB109; 1.35 µM (active) with W2; 15 µM (active) in the assay with HEK293; 18.8 µM (active) in the assay on MKL-2; 18.8 µM (active) with WaGa; 25.1 µM (active) with C33A. Besides, the values for the max response in the assay with HaCat and with KB-3-1 were -10% and 9.62%, respectively. Also, the Potency entry in the assay on MCC-13 and with MCC-26 was “inactive” each time.
`O=C(O)C1(C(=O)O)CCC1.[NH2-].[NH2-].[Pt+2]`: the Potency entry in the assay with TAB109, with TAB113, in the assay with TAB165, in the assay with MCC-13, with MCC-26 and in the assay with MKL-1 was “inactive” each time. The Potency result in the assay on MKL-2, in the assay with UISO, in the assay with WaGa, with C33A and in the assay with CAOV3 was “inactive” throughout. The max response in the assay on HEK293 is 1.14%; with HaCat, 1.48%; in the assay with KB-3-1, 13%; with NIH3T3, -2.25%.
With `O=C(N/N=C/c1ccc([N+](=O)[O-])o1)c1ccc(O)cc1`, the Potency in the assay with HEK293 is 7.5 µM (active); in the assay on MKL-1 it was 9.44 µM (active); in the assay on MKL-2, 10.6 µM (active); in the assay on UISO, 13.3 µM (active); in the assay with WaGa it was 10.6 µM (active). In addition, the max response with HaCat was -33.9%; in the assay on KB-3-1 it was -13.9%.
Consider `CCc1nn(CCCN2CCN(c3cccc(Cl)c3)CC2)c(=O)n1CCOc1ccccc1`, for which the Potency entry in the assay on MCC-13, with MCC-26, in the assay with C33A and with CAOV3 was “inactive” in each case.
